“And” between values parts separate entries of the source, which are not always exact repeats. Identical values can stand only once. The whole screen tested about 2,100 compounds, of which about 180 (8.6%) showed an effect of 50% or more. This is one part of a sample in which strong results are shown more often than they occur.

The test system of the assay is MOLM1 and UCSD/AML1 (averaged). Put plainly: cell viability relative to DMSO control (POC); higher = less growth inhibition. As to conditions: 1 µM; 72 h. As to the method: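 Primary viability screen in the 3q26 EVI1-high AML cell lines MOLM1 and UCSD/AML1 (1.5e3 cells/well, 384-well), compounds at 1 uM for 72 h. ATP CellTiter-Glo read-out given as percent of viable cells over DMSO control (POC), averaged over duplicates. DMSO was the negative control and 5 uM etoposide the positive control. This mapping covers the MicroSource Spectrum and Selleck anticancer libraries (drug names).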
Take `COC(=O)C[C@H]1C(C)(C)[C@@H](OC(C)=O)[C@@H]2CC3=C4CC(=O)O[C@@H](c5ccoc5)[C@]4(C)CC[C@@H]3[C@@]1(C)C2=O`: the cell viability was 103%.

As for `COC(=O)c1c(C)cc(O)cc1O`, the cell viability was determined as 98.5%.

As for `Cc1cc(C(C)(C)CC(C)(C)C)ccc1OCCOCC[N+](C)(C)Cc1ccccc1`, the cell viability was 88.2%.

`CC(C)(C)CC(C)(C)c1ccc(OCCOCC[N+](C)(C)Cc2ccccc2)cc1`: the cell viability amounted to 97.1%.

As for `CCCCCCCCCCCCC[N+](C)(C)Cc1ccccc1`, the cell viability is 25.7%.

Turning to `Cc1ccc(C(C)C)cc2c(C)ccc1-2`, the cell viability was 84.7%.

For `COc1ccc(-c2cc(=O)c3c(O)c(OC)c(OC)c(OC)c3o2)cc1OC`, the cell viability stood at 80.2%.

With `O=C(Nc1ccccc1)c1ccccc1O`, the cell viability was found to be 97.1%.

`O=C(CCCCCCC(=O)Nc1ccccc1)NO` [Vorinostat (SAHA)]: the cell viability turned out to be 22%.

Regarding `O=C(Nc1ccccc1)Nc1ccccc1`, the cell viability turned out to be 87.7%.

As to `O=c1c(O)c(-c2ccccc2)oc2cccc(O)c12`, the cell viability stood at 93.1%.

Regarding `CCC(CCC(C)C1CCC2C3CCC4CC(O)CCC4(C)C3CCC12C)C(C)C` (centres undefined), the cell viability came to 89.6%.

Take `C=C1C(N)CC2CC1C2(C)C` (stereo not drawn) [3-AMINO-beta-PINENE]: the cell viability came out at 96.3%.

As for `CC(C)[C@@H]1CC[C@@H](C)CC1=O`, the cell viability worked out at 102%.

On to `CC(=O)O[C@H]1C(=O)[C@@]2(C)[C@H]([C@H](OC(=O)c3ccccc3)[C@]3(O)C[C@H](OC(=O)[C@H](O)[C@@H](NC(=O)c4ccccc4)c4ccccc4)C(C)=C1C3(C)C)[C@]1(OC(C)=O)CO[C@@H]1C[C@@H]2O` [Paclitaxel (Taxol)], for which the cell viability turned out to be 12.3%.

Take `CC(=O)O[C@@]12CO[C@@H]1C[C@H](O)[C@@]1(C)C(=O)[C@H](O)C3=C(C)[C@@H](OC(=O)[C@H](O)[C@@H](NC(=O)OC(C)(C)C)c4ccccc4)C[C@@](O)([C@@H](OC(=O)c4ccccc4)[C@H]21)C3(C)C` [Docetaxel (Taxotere)]: the cell viability is 14.7%.

For the molecule `CC(=O)O[C@H]1C(=O)[C@@]2(C)[C@H]([C@H](OC(=O)c3ccccc3)[C@]3(O)C[C@H](OC(=O)[C@H](O)[C@@H](NC(=O)c4ccccc4)c4ccccc4)C(C)=C1C3(C)C)[C@]1(OC(C)=O)CO[C@@H]1C[C@@H]2O`, the cell viability is 11.7%.

In the case of `COc1nc(C)cnc1NS(=O)(=O)c1cccnc1-c1ccc(-c2nnco2)cc1` [Zibotentan (ZD4054)], the cell viability turned out to be 71.2%.

`Nc1nccc(Oc2ccc(NC(=O)c3c[nH]cc(-c4ccc(F)cc4)c3=O)cc2F)c1Cl`: the cell viability was 83.2%.

As to `O=C1c2ccccc2C(=O)c2c(O)c(O)cc(O)c21`, the cell viability is 83.8%.

Regarding `O=c1c(O)c(-c2ccccc2)oc2cc(O)ccc12`, the cell viability turned out to be 107%.

`CC1(C)CC[C@]2(C(=O)O)CC[C@]3(C)C(=CC[C@@H]4[C@@]5(C)CC[C@H](O)[C@@](C)(CO)[C@@H]5CC[C@]43C)[C@@H]2C1`: the cell viability is 89.4%.

Turning to `COc1ccc(C(C)=O)c(OC)c1`, the cell viability was determined as 91.5%.

As to `COC(=O)c1c(C)cc(OC(=O)c2c(C)cc(O)c(C=O)c2O)c(C)c1O`, the cell viability worked out at 100%.

As for `O=C(NCCCNc1nc(Nc2cccc(NC(=O)N3CCCC3)c2)ncc1I)c1cccs1`, the cell viability amounted to 47.6%.

For the molecule `C#CC1(O)CC[C@H]2[C@@H]3CCC4=CC(=O)CC[C@@H]4[C@H]3CC[C@@]21CC` (mixture of isomers), the cell viability was determined as 69.3%.

As to `C[C@@H]1CC[C@H]2C(C)(C)[C@H]3C[C@@]12CC[C@@]3(C)O`, the cell viability was 105%.

With `COc1cc2ccc(=O)oc2c(OC)c1OC`, the cell viability is 110%.

In the case of `CCCCCCCCCCCCCCC(C(=O)O)C(O)(CC(=O)OC)C(=O)O` (centres undefined), the cell viability was determined as 87.8%.

On to `CN1CCN(c2ccc3nc(-c4c(N)c5c(F)cccc5[nH]c4=O)[nH]c3c2)CC1` [Dovitinib (TKI-258)], for which the cell viability is 26.7%.

`COc1cc2c(cc1OC)-c1cc3ccc(OC)c(OC)c3c[n+]1CC2`: the cell viability was 95.7% and 88.9%.

For `CC(=O)O[C@@H]1CC2C(C)(C)[C@H](O)CC[C@]2(C)C2CC[C@@]3(C)[C@H](c4ccoc4)OC(=O)C4OC43[C@@]21C` (stereo partly drawn) [alpha-DIHYDROGEDUNOL], the cell viability came out at 123%.

Regarding `COc1ccc(-c2coc3c(O)c(OC)ccc3c2=O)cc1`, the cell viability came out at 94.6%.

As to `CNC(=O)c1ccc(C)c(-n2c(C)cc(OCc3ccc(F)cc3F)c(Br)c2=O)c1`, the cell viability is 87.5%.

For `CO[C@H]1C[C@@H]2CC[C@@H](C)[C@@](O)(O2)C(=O)C(=O)N2CCCC[C@H]2C(=O)O[C@H]([C@H](C)C[C@@H]2CC[C@@H](OC(=O)C(C)(CO)CO)[C@H](OC)C2)CC(=O)[C@H](C)/C=C(\C)[C@@H](O)[C@@H](OC)C(=O)[C@H](C)C[C@H](C)/C=C/C=C/C=C/1C`, the cell viability is 11%.

Take `C=CC[C@@H]1/C=C(\C)C[C@H](C)C[C@H](OC)[C@H]2O[C@@](O)(C(=O)C(=O)N3CCCC[C@H]3C(=O)O[C@H](/C(C)=C/[C@@H]3CC[C@@H](O)[C@H](OC)C3)[C@H](C)[C@@H](O)CC1=O)[C@H](C)C[C@@H]2OC`: the cell viability came to 85.3%.

Turning to `CO[C@H]1C[C@@H]2CC[C@@H](C)[C@@](O)(O2)C(=O)C(=O)N2CCCC[C@H]2C(=O)O[C@H]([C@H](C)C[C@@H]2CC[C@@H](O)[C@H](OC)C2)CC(=O)[C@H](C)/C=C(\C)[C@@H](O)[C@@H](OC)C(=O)[C@H](C)C[C@H](C)/C=C/C=C/C=C/1C`, the cell viability amounted to 44%.

Consider `CO[C@H]1C[C@@H]2CC[C@@H](C)[C@@](O)(O2)C(=O)C(=O)N2CCCC[C@H]2C(=O)O[C@H]([C@H](C)C[C@@H]2CC[C@@H](OCCO)[C@H](OC)C2)CC(=O)[C@H](C)/C=C(\C)[C@@H](O)[C@@H](OC)C(=O)[C@H](C)C[C@H](C)/C=C/C=C/C=C/1C` [Everolimus (RAD001)], for which the cell viability is 50.2%.

Consider `CO[C@H]1C[C@@H]2CC[C@@H](C)[C@@](O)(O2)C(=O)C(=O)N2CCCC[C@H]2C(=O)O[C@H]([C@H](C)C[C@@H]2CC[C@@H](O)[C@H](OC)C2)CC(=O)[C@H](C)/C=C(\C)[C@@H](O)[C@@H](OC)C(=O)[C@H](C)C[C@H](C)/C=C/C=C/C=C/1C` [Rapamycin (Sirolimus)], for which the cell viability is 41.5%.

The record behind these values is the supplement of paper PMC11150407.
